The values that follow come from ChEMBL document CHEMBL3988442, “University of Dundee, Small-Polar-MMV Screening Library” (2021).

The whole screen tested about 48,000 compounds, of which about 13,000 (27%) showed an effect of 50% or more. The list shows a part of the results.

This experiment deals with Wolbachia pipientis. Put plainly: Anti-Wolbachia Cell-Based Screen. Also on record: scale not given: in the data most compounds retested in dose-response had high values. The settings on record: 5 µM. Format: functional.
On to `Cn1ncnc1CCNC(=O)c1cc(Cl)c(Cl)n1C`, for which the “Percent Effect” value is recorded as -10.92%. With `Cc1ocnc1C(=O)N(C)[C@@H]1CC[C@@H](n2ccnc2C)[C@@H]1O`, the “Percent Effect” value is on record as 115%.

Take `COc1ccc2[nH]c(C[C@@H]3C[C@@H](C(C)C)[C@H](CN(C)C)C=C3C)nc2c1`: the “Percent Effect” value was -3.029%. On to `Cc1nn(C)c(N2CCOCC2)c1CNCC1CCS(=O)(=O)C1` (centres undefined), for which the “Percent Effect” value was -15.3%. With `CC1CN(C)c2ccccc2CN1C(=O)c1ccoc1` (centres undefined) the figure was -34.7%.

For `Cc1nn2cccnc2c1C(=O)N1CCCC(n2ccnc2)C1` (centres undefined), the “Percent Effect” value came out at 4.541%. In the case of `CN(CCc1cn[nH]c1)C(=O)C(c1ccc(F)cc1)N(C)C` (centres undefined), the “Percent Effect” value worked out at -6.005%. `CCN1CC(C(=O)NCc2ccccc2-n2cccn2)CC1=O` (centres undefined): the “Percent Effect” value is 3.983%.

Regarding `Cn1ccc(C(=O)N(CC(F)F)c2cccc(Cl)c2)cc1=O`, the “Percent Effect” value is listed as -3.04%. The value for `Cc1nsc(NC(=O)NC2(CN3CCCCC3)CCCCC2)n1` was 1.448%; that for `CC(=O)c1ccc(N2CCN(C(=O)NCc3cc[nH]n3)CC2)cc1` was 106.6%; that for `O=C(CSc1ncccn1)N1C[C@H]2CC[C@@H]1CN(Cc1ccncc1)C2` was -5.142%. For the compound `Cc1c[nH]c(CN2CCOC(c3ccc(Cl)cc3)C2)c(C)c1=O` (centres undefined), the “Percent Effect” value was found to be 100.9%. Turning to `O=C(c1cc(COc2ccc3c(c2)OCO3)[nH]n1)N1CC=CC1CO` (centres undefined), the “Percent Effect” value came to -1.873%. In the case of `O=c1[nH]c(NC2CCCC2)nc2nccc(-c3cccs3)c12`, the “Percent Effect” value is listed as -0.1995%. Take `COC(=O)NCCCC(=O)NC1(c2cccc(Cl)c2)CC1`: the “Percent Effect” value is reported as -10.63%. The value for `Cc1ccc(S(=O)(=O)NC(C)(C)CN)c(F)c1.Cl` was -7.288%. `CCN(CCNCc1cccc(C#N)c1)C1CC1`: the “Percent Effect” value is recorded as -10.23%. The value for `O=C(NC1CCCCC1)N1CCn2c(nnc2C2CCCN2)C1` (centres undefined) was 120.9%; that for `O=C(Cn1cccnc1=O)NCCc1ccc2c(c1)OCCO2` was 1.93%.

Take `COc1cc(F)ccc1C(C(=O)O)N1CCN(C2CCCCC2)CC1` (centres undefined): the “Percent Effect” value is -11.47%. The value for `COCCn1cncc1CN1CCCC(C(=O)Cc2ccccc2)C1` (centres undefined) was -2.141%; that for `COc1cccc(F)c1CN1CCC(c2nccc(C)n2)C1` (centres undefined) was 140.3%. With `CNC(=O)CCCNCc1c(C)nn(CC(C)C)c1N(C)C` the figure was 0.5097%; with `CCOCc1cncc2c1CCN(S(=O)(=O)c1ccccc1)C2`, -7.612%.

In the case of `CC(=O)N[C@@H]1Cc2ccccc2[C@H]1Nc1nnc(C2CC2)o1`, the “Percent Effect” value is -5.354%. With `CNC(=O)C1CCC2(CCN(c3nncs3)CC2)CO1.O=C(O)C(F)(F)F` (centres undefined) the figure was 1.191%.

Take `CC1(C)[C@H]2CC=C(CN3CCCn4nc(C(=O)NCCO)cc4C3)[C@@H]1C2`: the “Percent Effect” value is recorded as 10.58%. With `CC(CNC(=O)c1c[nH]nn1)Oc1cccc(Br)c1` (centres undefined) the figure was -32.96%; with `CCOc1ccc(CN2CCCC(c3cc4ncccc4[nH]3)C2)cc1` (centres undefined), 111.1%; with `Cc1nn(C)c(N2CCOCC2)c1CNC(C)c1ccco1` (centres undefined), -14.65%. With `COCC1CC2(CCN(Cc3ccc(C)o3)CC2)CN1C(C)C.O=C(O)C(F)(F)F.O=C(O)C(F)(F)F` (centres undefined) the figure was 100.3%; with `O=C(O)c1cc2c(nc1O)CC(c1cccs1)CC2=O` (centres undefined), 17.51%; with `COc1ncccc1NC(=O)NCC1CC1`, 5.858%.

In the case of `O=C(O)C(F)(F)F.O=C(c1cnccn1)N1CCN2C[C@H](OCc3ccccc3F)C[C@H]2C1`, the “Percent Effect” value is 4.203%. With `Cc1n[nH]c(C)c1-c1cc(-c2ccc[nH]2)nc(N)c1C#N` the figure was 119.5%. Consider `Cc1n[nH]c(C)c1CCCNCc1cn(CCC(N)=O)c2ccccc12`, for which the “Percent Effect” value is reported as -2.861%. With `Cc1nc(CN2CCOC(CNc3cccnn3)C2)oc1C` (centres undefined), the “Percent Effect” value was 3.025%. In the case of `CN(CCc1ncnn1C1Cc2ccccc2C1)C1CCS(=O)(=O)C1` (centres undefined), the “Percent Effect” value was 86.57%. The value for `Cc1nc(CN2C(=O)CC[C@@H]3[C@H]2CCN3C(=O)c2ccno2)cs1` was 0.107%.

Consider `Cn1cc(CN2CCC3(CC2)CC(c2ccncc2)C(=O)N3)cn1.O=C(O)C(F)(F)F.O=C(O)C(F)(F)F` (centres undefined), for which the “Percent Effect” value was 4.796%. For `CCN(CCc1nc2cc(C)ccc2[nH]1)C(=O)[C@@H](N)Cc1c[nH]cn1`, the “Percent Effect” value is reported as -4.555%. The value for `Clc1ccc(CN2CCC(C3CCN(Cc4cccnc4)CC3)C2)cc1` (centres undefined) was -5.932%; that for `Cc1nc(C)n(CC2CCCCN2CC(=O)Nc2cccnc2)n1` (centres undefined) was -1.265%; that for `COc1ccc(-n2ccc(C(=O)N(CCN(C)C)C(C)C)n2)cc1` was 158.8%. Take `CCCNC(=O)c1nc2c(o1)CN(c1ncccn1)C2`: the “Percent Effect” value amounted to -1.924%.

On to `O=C(Nc1cnc(C2CC2)nc1)N1CCCC1`, for which the “Percent Effect” value worked out at -9.25%.

As to `CC(C)Cc1ncc2c(n1)CN(c1cc(NC3CC3)nc(N)n1)C2`, the “Percent Effect” value is 10.04%. With `CCC(C)c1csc(NC(=O)Cc2csc(-c3nnc[nH]3)n2)n1` (centres undefined) the figure was -13.2%. As for `Cc1occc1C(=O)NC1CCN(C(=O)Nc2cccnc2)CC1`, the “Percent Effect” value is reported as 26.57%. Consider `COc1ccccc1Oc1ncccc1CNC(=O)C(C)N1CCCC1` (centres undefined), for which the “Percent Effect” value is reported as -2.64%. As to `Cc1ccc(N2CCC(NC(C)c3cccs3)CC2)nc1` (centres undefined), the “Percent Effect” value is listed as -4.773%.

As to `CCCn1ccc2cc(NC(=O)CC3CCCO3)ccc21` (centres undefined), the “Percent Effect” value was 3.072%. On to `COCCNC(=O)NC(c1ccccc1)c1ccccc1OC` (centres undefined), for which the “Percent Effect” value is given as 3.321%.

As for `N#CCc1ccc(OCC(=O)NS(=O)(=O)c2ccc(Cl)s2)cc1`, the “Percent Effect” value is recorded as -0.9374%. With `O=C(O)C(F)(F)F.c1cnc(N2CC3(CCN(CC4CCOC4)CC3)c3ccccc32)nc1` (centres undefined) the figure was -15.18%; with `CCCS(=O)(=O)N1Cc2nccn2CC(CN(C)C)C1.O=C(O)C(F)(F)F` (centres undefined), -8.912%. For `CC(O)CN1CCN(C(=O)c2ccc(Cn3cccc3)cc2)CC1` (centres undefined), the “Percent Effect” value is recorded as 3.366%. Turning to `Cc1noc(C)c1CN1C[C@@H](C(=O)O)[C@H](C(C)C)C1`, the “Percent Effect” value is -19.42%.

For the compound `CCOc1ccc(NC(=O)Nc2cnc(N3CCOCC3)nc2)cc1`, the “Percent Effect” value is 2.27%. Turning to `CC(=O)NCC1CCCN(C(=O)Cc2c(C)noc2C)C1` (centres undefined), the “Percent Effect” value came out at 118.6%.

As to `Cc1cccc(N2CCC(NC(C)c3cccs3)CC2)n1` (centres undefined), the “Percent Effect” value is -26.34%. With `COCCN1CCN(C(=O)c2ccncc2F)Cc2cccnc21` the figure was 4.379%; with `CC(=O)N(Cc1ncc(C(C)C)o1)C1CCN(Cc2ncc[nH]2)C1` (centres undefined), 11.04%. On to `CCc1ccccc1CNC(=O)CNCC(F)(F)F`, for which the “Percent Effect” value came out at -0.7333%. The value for `Cc1noc(C)c1CN1CC2(CCN(C(=O)c3cc[nH]n3)C2)CC1=O` (centres undefined) was -2.196%.

`Cc1cc(C2CCCN2C(=O)NCc2cccnc2)on1` (centres undefined): the “Percent Effect” value is recorded as -8.527%. With `Cc1cnc(N2CCCn3c(nnc3CN(C)C(C)C)C2)nc1.O=C(O)C(F)(F)F` the figure was 99.73%.

As to `Cc1cnn(CCCn2ncc(N3CCC(CN)C3)cc2=O)c1` (centres undefined), the “Percent Effect” value is reported as -3.735%.

For the compound `CCNC(=O)NC(=O)C(C)N1CCCc2cc(OC)ccc2C1` (centres undefined), the “Percent Effect” value is -0.429%. For the compound `Cc1nc(C)n(CC2CN(CC(=O)Nc3nccs3)CCO2)n1` (centres undefined), the “Percent Effect” value is listed as 1.962%. With `CC[C@@H]1N(Cc2ccc(C)o2)CCC[C@]12CCC(=O)N2CCOC.O=C(O)C(F)(F)F` the figure was 120.4%; with `Cc1n[nH]c(C)c1S(=O)(=O)N1CCC(Oc2ccccc2F)CC1`, 121.8%; with `Cn1nc(C(=O)N2CCCCCC2)cc1NC(=O)c1ccccc1`, 99.88%.

Consider `O=c1cc(N2CCCCC2)cnn1C[C@H](O)CO`, for which the “Percent Effect” value is on record as 78.69%. For `Cc1ccc(C(=O)NCC2Cc3ccccc3O2)cc1S(C)(=O)=O` (centres undefined), the “Percent Effect” value is given as -52.49%. For the compound `CCC(C)(CNC(=O)Nc1nccs1)N1CCOCC1` (centres undefined), the “Percent Effect” value is reported as 14.58%. On to `Cc1cc(C)nc(Nc2nccnc2C2CCCN(CCO)C2)n1` (centres undefined), for which the “Percent Effect” value is 115.9%. Consider `COCc1cccc(C(=O)N2CCCC2)c1`, for which the “Percent Effect” value was -4.067%. In the case of `CC(C)CS(=O)(=O)CC(=O)N1CCCC1c1noc(C2CC2)n1` (centres undefined), the “Percent Effect” value was -6.47%. For `CC(NC(=O)N1CCN(c2ncccn2)CC1)c1ccc(C#N)cc1` (centres undefined), the “Percent Effect” value is reported as -9.134%.

Regarding `CC(C)(C)CNS(=O)(=O)C1CS(=O)(=O)c2ccccc21` (centres undefined), the “Percent Effect” value is given as -2.538%.

As to `CCOC(=O)N1CCN(c2nc(N)c3ccccc3n2)CC1.Cl`, the “Percent Effect” value is recorded as 10.93%. For the compound `COc1cc(C)cc(C(C(=O)O)N(C)Cc2cnn(C)c2)c1OC` (centres undefined), the “Percent Effect” value is reported as -13.95%. `CC(=O)N(C)c1nc(CN2CCCC2Cn2nc(C)cc2C)cs1` (centres undefined): the “Percent Effect” value worked out at 89.05%. For the compound `Cc1ccccc1OCCC(=O)N1CCCC(n2cncn2)C1` (centres undefined), the “Percent Effect” value amounted to -9.445%. With `CN(Cc1nccn1CC(F)(F)F)C(=O)c1cccc(N(C)C)c1` the figure was 107.5%; with `CC1(C(=O)NCc2cc(F)cc(F)c2)CCOCC1`, 100.6%. With `Cc1cc(CN(Cc2ccccc2)CC(O)c2cccs2)on1` (centres undefined) the figure was -11.7%; with `CNc1cc(C)nc(C2CCN(CCO)CC2)n1`, 109.8%; with `CC(C)n1cnnc1Cn1c(=O)cnc2ccccc21`, -19.8%. The value for `Cn1cnnc1C1CCCN(C(=O)COc2ccccc2Cl)C1` (centres undefined) was 152.2%. `O=S(=O)(Cc1c(F)cccc1Cl)Cc1nnnn1C1CC1`: the “Percent Effect” value is given as 95.69%.

As for `Cc1ccc(N2CCN(C(=O)[C@@H]3CCC(=O)N3)CC2=O)cc1`, the “Percent Effect” value was 107.8%.

For the compound `COc1cc(C)sc1C(=O)NCCC(=O)N(C)Cc1ccccc1`, the “Percent Effect” value is on record as -13.22%.

Turning to `CNc1cc(N2CCCC2CNCc2ccc(Cl)o2)ncn1` (centres undefined), the “Percent Effect” value was 6.692%. The value for `CCc1noc(CS(=O)(=O)Cc2nc(Cc3ccccc3)no2)n1` was 6.103%; that for `COc1ccc(S(=O)(=O)N2CCOC[C@H](Oc3cnccn3)C2)cc1` was -5.156%; that for `Cc1ccccc1C(=O)N1CCO[C@H]2[C@H](OCCN(C)C)CC[C@@H]21.O=C(O)C(F)(F)F` was 99.34%. The value for `COc1cc(N2C[C@H]3CN(C(=O)c4cccnc4)C[C@H]3C2)ncn1.O=C(O)C(F)(F)F` was -0.6433%; that for `CNC(=O)[C@H]1C[C@H]2OCC[C@H]2N(CCOc2ccc(Cl)cc2)C1.O=C(O)C(F)(F)F` was -0.765%; that for `CCc1cnc(CN(C(C)=O)C2CCN(CCc3ccncc3)C2)o1` (centres undefined) was 111.3%. Consider `NCC1Cc2cc(-c3cncc(C(=O)N4CCCCC4)n3)cc(F)c2O1` (centres undefined), for which the “Percent Effect” value is -1.954%.

On to `Cc1nc(CN2CCN(c3cncc(Cl)n3)CC2)no1`, for which the “Percent Effect” value was determined as 85.67%.
